# According to the antibiotic and cytotoxicity screens of Wong et al. (2023):
# The campaign covered roughly 39,000 compounds. About 500 (1.3%) were called active. The sample as a whole holds a higher share of actives than the screen did.
# Test system: S. aureus RN4220
# Assay: growth inhibition call (relative growth <= 0.2)
# Details: 50 µM
row,Structure (SMILES),growth inhibition call
1,COc1ccc(NC(=O)N(C)C[C@H]2Oc3ccc(NC(=O)Cn4cnnn4)cc3C(=O)N([C@H](C)CO)C[C@@H]2C)cc1,inactive
2,Nc1ccc(Sc2ccc3ccccc3c2Cl)c(Cl)c1,active
3,C[C@H](N)C(=O)NCC(=O)N[C@H]1CSSC[C@@H](C(=O)O)NC(=O)[C@H](CO)NC(=O)[C@H]([C@@H](C)O)NC(=O)[C@H](Cc2ccccc2)NC(=O)[C@H]([C@@H](C)O)NC(=O)[C@H](CCCCN)NC(=O)[C@H](Cc2c[nH]c3ccccc23)NC(=O)[C@H](Cc2ccccc2)NC(=O)[C@H](Cc2ccccc2)NC(=O)[C@H](CC(N)=O)NC(=O)[C@H](CCCCN)NC1=O,inactive
4,O=C(Cn1ccc([N+](=O)[O-])n1)N1CCOCC1,inactive
5,OCC(CO)NC1CC(O)(CO)C(O)C(O)C1O (configuration not stated),inactive
6,O=C(C[C@@H]1CC[C@H]2[C@@H](COC[C@H](O)CN2C(=O)Nc2cc(Cl)cc(Cl)c2)O1)N1CCOCC1,inactive
7,C[C@@H]1CN([C@@H](C)CO)C(=O)c2cccc(NC(=O)Nc3ccc4c(c3)OCO4)c2O[C@@H]1CN(C)S(C)(=O)=O,inactive
8,Cc1cc(C(=O)O)n[nH]1,inactive
9,C=CC[C@@H](CC(=O)N[C@H](CO)Cc1ccccc1)C(=O)N[C@H](C)COC(=O)[C@@H](CC=C)CC(=O)OC(C)(C)C,inactive
10,COCC#Cc1cnc2c(c1)C(=O)N([C@H](C)CO)C[C@H](C)[C@@H](CN(C)C(=O)c1ccc3c(c1)OCO3)O2,inactive
11,C[C@@H]1CN([C@H](C)CO)C(=O)c2c(c3ccccc3n2C)-c2ccccc2CO[C@@H]1CN(C)Cc1ccc(Cl)c(Cl)c1,inactive
12,CCc1nc2ccc(C(=O)N3CCN(S(=O)(=O)CC)CC3)cn2c1N(C)Cc1ccc(Cl)cc1,inactive
13,CC(=O)Oc1cccc(C)c1 [meta-CRESYL ACETATE],inactive
14,CC(C)NC(=O)Nc1ccc2c(c1)C(=O)N([C@@H](C)CO)C[C@H](C)[C@@H](CN(C)Cc1ccccc1)OCCCC[C@H](C)O2,inactive
15,CC(C)NC(=N)NC(=N)Nc1ccc(Cl)cc1.Cl,inactive
16,CCc1ccc(OC[C@@H](O)CN)cc1,inactive
17,COC(=O)c1cccnc1,inactive
18,CC(=O)OC1(C(C)=O)CCC2C3C=C(C)C4=CC(=O)CCC4(C)C3CCC21C (configuration not stated),inactive
19,Cc1cc(O)c(C=O)c(O)c1C(=O)O,inactive
20,CC(=O)Oc1ccccc1C(=O)Nc1ncc([N+](=O)[O-])s1,active
21,C[C@@H]1CCCCO[C@@H](CN(C)CC2CCCCC2)[C@@H](C)CN([C@@H](C)CO)C(=O)c2cc(NC(=O)C3CCCCC3)ccc2O1,inactive

row,Structure (SMILES),growth inhibition call
1,CC(C)(C)CC(C)(C)c1ccc(OCCOCC[N+](C)(C)Cc2ccccc2)cc1.[Cl-],active
2,Nc1nc(/C(=C/CC(=O)O)C(=O)N[C@@H]2C(=O)N3C(C(=O)O)=CCS[C@H]23)cs1,inactive
3,O=C(O)c1ccc(S(=O)(=O)N(Cl)Cl)cc1,inactive
4,CC(=O)C1CCC2C3CC=C4CC(OC(=O)CCC(=O)O)CCC4(C)C3CCC12C (configuration not stated),inactive
5,Cc1cc(C(=O)Nc2cccc3c2O[C@H](CN(C)C(=O)NC(C)C)[C@@H](C)CN([C@H](C)CO)C3=O)n(C)n1,inactive
6,CNC1CCC(c2ccc(Cl)c(Cl)c2)c2ccccc21.Cl (configuration not stated),active
7,C[C@H](CO)N1C[C@H](C)[C@H](CN(C)C(=O)Nc2cccc(C(F)(F)F)c2)OCc2cnnn2CCCC1=O,active
8,O=C(C[C@@H]1CC[C@H]2[C@@H](COC[C@@H](O)CN2C(=O)Nc2cccc(F)c2)O1)NCCCN1CCOCC1,inactive
9,C[C@H](O)C#Cc1cnc2c(c1)C(=O)N([C@H](C)CO)C[C@@H](C)[C@@H](CN(C)Cc1cncnc1)O2,inactive
10,O=C(c1cccnc1)N1C[C@H]2[C@@H](c3ccccc31)[C@H](CO)N2C(=O)CN1CCOCC1,inactive
11,N=C(N)c1ccc(OCCCCCOc2ccc(C(=N)N)cc2)cc1.O=S(=O)(O)CCO.O=S(=O)(O)CCO,active
12,C[C@H]1CN([C@@H](C)CO)C(=O)Cc2cc(NC(=O)Nc3ccc(F)cc3)ccc2O[C@H]1CN(C)S(=O)(=O)c1cn(C)cn1,inactive
13,COc1cccc(CNC(=O)c2cc3c(c(-c4cccc(-c5ccncc5)c4)n2)[C@@H](CCO)N([S@](=O)C(C)(C)C)C3)c1,inactive
14,C[C@H](CO)N1C[C@H](C)[C@H](CN(C)C(=O)Nc2ccccc2)OCCCC[C@H](C)Oc2ccc(NS(=O)(=O)c3ccc(F)cc3)cc2C1=O,inactive
15,COc1ccc(C2=C(N)C(=O)NC2=O)cc1OC,inactive
16,Cn1cnc(CCNC(=O)C[C@@H]2CC[C@@H]3[C@H](COC[C@H](O)CN3C(=O)Nc3ccc(C(F)(F)F)cc3)O2)c1,active
17,CCC1OC(=O)CC(O)C(C)C(OC2OC(C)C(OC3CC(C)(O)C(O)C(C)O3)C(N(C)C)C2O)C(CC=O)CC(C)C(=O)C=CC(C)=CC1COC1OC(C)C(O)C(OC)C1OC.O=C(O)C(O)C(O)C(=O)O (configuration not stated),active
18,COC1=C2C[C@H](C)C[C@H](OC)[C@@H](O)[C@H](C)/C=C(\C)[C@H](OC(N)=O)[C@H](OC)/C=C/C=C(\C)C(=O)NC(=CC1=O)C2=O,inactive
19,Cc1cccc(S(=O)(=O)N2C[C@H](O)COC[C@@H]3O[C@@H](CC(=O)NCc4ccc5c(c4)OCO5)CC[C@H]32)c1,inactive
20,N#C/C(=C\c1ccc(C(F)(F)F)cc1)c1c[nH]c2ccccc12,inactive
21,C[C@H]1CN([C@@H](C)CO)S(=O)(=O)c2ccc(Br)cc2O[C@H]1CN(C)S(=O)(=O)c1ccccc1,inactive

row,Structure (SMILES),growth inhibition call
1,C[C@@H]1CN([C@@H](C)CO)C(=O)c2c(c3ccccc3n2C)-c2ccccc2CO[C@H]1CN(C)Cc1ccc(C(=O)O)cc1,inactive
2,Cc1noc(C)c1NC(=O)Nc1ccc2c(c1)CC(=O)N([C@H](C)CO)C[C@H](C)[C@H](CN(C)S(=O)(=O)c1cccs1)O2,inactive
3,COc1ccc(CN(C)C[C@@H]2OCCCC[C@@H](C)Oc3ccc(NC(=O)Nc4ccc(C(F)(F)F)cc4)cc3C(=O)N([C@@H](C)CO)C[C@@H]2C)cc1,inactive
4,C[C@@H]1CN([C@H](C)CO)C(=O)c2cc(NC(=O)Nc3ccc(C(F)(F)F)cc3)ccc2O[C@@H](C)CCCCO[C@H]1CN(C)C(=O)C1CCCCC1,inactive
5,C[C@@H]1CN([C@H](C)CO)C(=O)c2cccc(NC(=O)C3CCCCC3)c2O[C@@H]1CN(C)C(=O)Nc1ccc(C(F)(F)F)cc1,active
6,Nc1ncnc2c1ncn2[C@@H]1O[C@H](CO)[C@@H](O)[C@@H]1O,inactive
7,Cc1csc2c(Cl)ncnc12,inactive
8,COc1ccc(S(=O)(=O)N(C)C[C@@H]2Oc3c(NC(=O)C4CCOCC4)cccc3C(=O)N([C@H](C)CO)C[C@H]2C)cc1,inactive
9,C[C@@H]1CN([C@@H](C)CO)C(=O)c2cc(C#Cc3ccccc3F)cnc2O[C@H]1CN(C)S(=O)(=O)c1ccccc1F,inactive
10,CC(C)C1=CC2=CCC3C(C)(C(=O)O)CCCC3(C)C2CC1 (configuration not stated),active
11,COc1ccc(-c2cc3c(c(CCc4ccccc4)n2)[Si](C(C)C)(C(C)C)O[C@H]3c2ccccc2)cn1,inactive
12,Cc1onc(C(=O)O)c1[N+](=O)[O-],inactive
13,C[C@@H]1CN([C@H](C)CO)C(=O)c2cc(NC(=O)Nc3ccc(F)cc3)ccc2O[C@@H](C)CCCCO[C@H]1CN(C)Cc1ccccc1,inactive
14,CO[C@@H](CN(C)C(=O)C1CCOCC1)[C@H](C)CN(C(=O)Nc1ccc(C(F)(F)F)cc1)[C@@H](C)CO,active
15,Cc1noc(C)c1NC(=O)Nc1ccc2c(c1)C(=O)N([C@H](C)CO)C[C@@H](C)[C@H](CN(C)S(=O)(=O)c1ccccc1)OCCCC[C@H](C)O2,inactive
16,Cn1c(=O)c(F)c(Nc2ccc(I)cc2F)c2c(=O)n(C[C@@H](O)CO)cnc21,inactive
17,C[C@@H]1CN([C@H](C)CO)C(=O)CCCn2nncc2CO[C@H]1CN(C)C(=O)Nc1ccc(C(C)(C)C)cc1,inactive
18,O=C(O)C1C(=CCO)OC2CC(=O)N21.[LiH] (configuration not stated),active
19,Cn1cnc(CCNC(=O)C[C@@H]2CC[C@H]3[C@@H](COC[C@@H](O)CN3C(=O)Nc3ccc(Cl)cc3)O2)c1,inactive
20,Cc1onc(-c2ccccc2)c1C#N,inactive
